Screen size: about 350,000 compounds; about 31,000 (8.9%) were called active. Another 15% or so got no clear call; they are omitted. Calls come from the whole dose curve; as a rule, active = well fitted inhibition curve with a large enough effect; inconclusive = small, poorly fitted or top-dose-only effect; inactive = no such curve, though single readings can be large or run the other way. The entries come from a sample that favours actives as a whole. A call without a number means that no potency is given here. Where a structure was tested more than once in an assay, its records may differ in their call.
What follows are compounds tested against Histone-lysine N-methyltransferase EHMT2 (Homo sapiens) (UniProt Q96KQ7) (assay: qHTS Assay for Inhibitors of Histone Lysine Methyltransferase G9a). Conditions: G9a H3K9 monomethylation, AlphaScreen, 2 h; series mostly up to 59 µM.
Histone-lysine N-methyltransferase EHMT2 (Homo sapiens), sequence (Q96KQ7 913-1193 limits assumed): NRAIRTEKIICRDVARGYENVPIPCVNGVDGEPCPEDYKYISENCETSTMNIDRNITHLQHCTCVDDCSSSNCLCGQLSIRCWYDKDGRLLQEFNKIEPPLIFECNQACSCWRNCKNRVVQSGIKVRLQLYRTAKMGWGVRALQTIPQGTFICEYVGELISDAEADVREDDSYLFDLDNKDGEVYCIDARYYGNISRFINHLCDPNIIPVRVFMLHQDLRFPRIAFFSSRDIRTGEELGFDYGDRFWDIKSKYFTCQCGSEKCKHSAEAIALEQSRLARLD
In short: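 Enzyme 20 nM + cpd, 15 min RT; add b-H3K9 pep 500 nM / SAM 20 uM; 2 h RT; anti-H3K9me1 Ab 0.5 ug/mL + SA donor / anti-rabbit acceptor beads 20 ug/mL each, 10 min; AlphaScreen read.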
Note: nearly all actives have a fitted effect of over 75% in size.
Potency is the fitted concentration of half-maximal effect.

Compound | Potency | activity, negative = inhibition
N#Cc1c(NC(=O)c2ccc(N3CCOCC3)c([N+](=O)[O-])c2)sc2c1CCCC2 | inactive | –
O=C(Nc1ccc(S(=O)(=O)N2CCCCCC2)cc1)c1c(F)cccc1F | – | -5.59% [at 12.7 µM] (inactive)
O=C(Nc1ccc(OC(F)(F)F)cc1)c1cc2c(=O)n3ccccc3nc2s1 | inactive | –
O=C(c1cn(-c2ccccc2)nc1-c1cccnc1)N1CCCCC1 | inactive | –
COc1ccc(CCNC(=O)CCC(=O)NC2CCCCC2)cc1OC | inactive | –
CCc1c(C)sc(NC(=O)c2cccs2)c1C(N)=O | 11.2 µM (active) | –
COc1ccccc1N1CCN(CCN2C(=O)c3ccccc3C(C)(C)C2=O)CC1 | inactive | –
O=C(Oc1ccccc1C(=S)N1CCCCC1)c1cc([N+](=O)[O-])cc([N+](=O)[O-])c1 | 3.55 µM (active) | –
Cn1c(=O)c(=O)n(C)c2cc(NC(=O)c3ccccc3Br)ccc21 | inactive | –
CNC(=O)C1CC(=O)N(c2ccc(OCC(=O)Nc3ccccc3C)cc2)C1 (stereo unspecified) | inactive | –
Cc1ccc(NC(=O)Nc2sc3nc4n(c(=O)c3c2C)CCC(C)CC4)c(Cl)c1 (stereo unspecified) | inactive | –
Nc1ccc(Nc2cc(O)c3ncccc3c2)cc1 | 1.58 µM (active) | –
Cc1ccc(Nc2c(-c3ccc(C)cc3)nc3cnccn23)cc1 | inactive | –
COc1ccc(-c2nn3c(-c4ccccc4)nnc3s2)cc1OC | 35.5 µM (active) | –
COC(=O)c1cn(CC(=O)NCc2cccs2)c2ccccc12 | inactive | –
CC(CN1CCOCC1)c1ccccc1 (stereo unspecified) | inactive | –
CC(C)c1ccc(S(=O)(=O)N2CCN(C(=O)CN3C(=O)NC(C)(c4ccccc4)C3=O)CC2)cc1 (stereo unspecified) | – | 0.311% [at 102 µM] (inactive)
CC1=C/C(=N\OS(=O)(=O)c2ccccc2)C=CC1=O | 2.51 µM (active) | –
CCOC(=O)c1sc(NC(=O)CSc2nc3c(c(=O)n2-c2ccccc2)SCC3)c(C(=O)OCC)c1C | inactive | –
O=C(O)c1ccccc1C(=O)Nc1ccccc1[N+](=O)[O-] | – | -29.3% [at 102 µM] (inactive)
COCCNc1cc(-c2ccccc2)nc2cc(-c3cccc(F)c3)nn12 | inactive | –
CCc1ccc(NC(=O)N2CCN(c3ccccc3)CC2)cc1 | inactive | –
CC(C)OC(=O)C(C#N)c1nc2ccccc2nc1N1CCN(Cc2ccccc2)CC1 (stereo unspecified) | inactive | –
CC(C)n1c(-c2cccs2)nc2ccccc21 | inactive | –

Compound | Potency | activity, negative = inhibition
c1ccc(CNc2ncnc3[nH]ncc23)cc1 | inactive | –
COc1ccc(C(=O)Nc2onc3c2CCCC3)cc1 | inactive | –
CCc1c(C)sc(NC(=O)c2ccc(Br)o2)c1C(=O)OC | inactive | –
Cc1c(C(=O)NCc2ccccc2Br)oc2ccc3c(c12)C(=O)CC(C)(C)O3 | inactive | –
O=c1cc(-c2ccccc2)[nH]c2nc(Cl)ccc12 | 20 µM (active) | 48.3% [at 12.7 µM] (inactive)
CCOC(=O)c1c(NC(=O)CSc2nnc(C)c(=O)[nH]2)sc2c1CCC2 | inactive | –
COc1ccccc1-c1cc2nc(C)c(CCC(=O)O)c(C)n2n1 | inactive | –
O=C(Nc1ccccc1N1CCCCC1)c1ccc2nccnc2c1 | inactive | –
CCC1CN(S(=O)(=O)c2cc(-c3cc(C)no3)ccc2C)c2cc(C)ccc2O1 (stereo unspecified) | inactive | –
COc1ccc(S(=O)(=O)N2CCOCC2)cc1NC(=O)CC1CC2CCC1C2 (stereo unspecified) | – | 1.4% [at 2.33 µM] (inactive)
Cc1ccc(NNC(=O)C2CCC2)cc1C | 11.2 µM (active) | –
O=C(CCNS(=O)(=O)c1ccccc1C(F)(F)F)NCc1ccc2c(c1)OCO2 | inactive | –
Cc1cc(NC(=O)CSc2nccn2-c2ccc([N+](=O)[O-])cc2)no1 | – | -0.25% [at 102 µM] (inactive)
COc1ccc(OCC(=O)OCCN(C)C)cc1 | inactive | –
Cc1cccc(NC(=O)N2CCN(C)c3ncccc32)c1C | inactive | –
CCc1nn(CC(=O)NCC(C)c2ccccc2)c(=O)c2cc3occc3n12 (stereo unspecified) | inactive | –
Cc1cccc(-n2ncc(C(=O)N3CCN(c4ccc(Cl)cc4)CC3)c2C2CCN(C(=O)OC(C)(C)C)CC2)c1 | inactive | –
Cc1nnc(NC(=O)/C=C/c2ccco2)s1 | 31.6 µM (active) | –
COc1ccc(Cl)cc1NC(=O)CSc1nc(-c2cccs2)cc(C(F)(F)F)n1 | inactive | –
CCOC(=O)C1(C)NC(c2ccco2)C2C(=O)N(c3ccccc3)C(=O)C21 (stereo unspecified) | inactive | –
Cc1cccc(C(=O)OCC(=O)Nc2sc3c(c2C#N)CCC3)c1 | inactive | –
COc1ccc2c(c1)c(C(=O)N/N=C/c1cccs1)c(C)n2C | inactive | –
CC(C)NC(=O)CSc1ccccc1C(=O)NCc1ccc2c(c1)OCO2 | inactive | –
Cc1ccc2nc(N3C(=O)C(O)=C(C(=O)c4ccco4)C3c3cccc(O)c3)sc2c1 (stereo unspecified) | 31.6 µM (active) | –

Compound | Potency | activity, negative = inhibition
Cc1cc(Nc2cccc(C(F)(F)F)c2)nc2ccc(NC(=O)c3ccc(=O)[nH]c3)cc12 | inactive | –
CCN1CCN(c2ccc(S(=O)(=O)N3CCCCC3)cc2NC(=O)Cc2c(Cl)cccc2Cl)CC1 | inactive | –
COc1ccc(CN2CCCC(CNC(=O)c3ccc(F)cc3)C2)cc1OC (stereo unspecified) | inactive | –
Cc1ccc(NS(=O)(=O)c2ccc3c(c2)CC(=O)N3)cc1Cl | – | -0.894% [at 12.7 µM] (inactive)
S=c1[nH]nc(/C=C/c2ccccc2)o1 | 22.4 µM (active) | –
CCc1noc(C)c1C(=O)Nc1nc(-c2ccccc2)cs1 | inactive | –
CCN(CC)C(=O)CN(c1cccc([N+](=O)[O-])c1)S(=O)(=O)c1ccccc1 | inactive | –
Cc1ccc(S(=O)(=O)NCCC(=O)OCC(=O)N(C)c2ccccc2)cc1 | – | -8.16% [at 102 µM] (inactive)
COc1ccc(OC)c(-n2c(-c3ccn[nH]3)n[nH]c2=S)c1 | 14.1 µM (active) | –
Cc1ccc(N=C2NC(=O)/C(=C/C=C/c3ccco3)S2)cc1C | 10 µM (active) | –
CCCN(CCC)CCNC(=O)c1ccc2c(c1)NC(=O)C(CS(=O)(=O)Cc1cccc(Br)c1)N2 (stereo unspecified) | 25.1 µM (active) | –
Cc1ccc(Nc2nc(N3CCOCC3)nc(N3CCOCC3)n2)cc1Cl | inactive | –
Cc1cccc(NC(=O)c2ccc3nc(C(C)C)oc3c2)c1C | inactive | –
O=C(COC(=O)Cn1cnc2ccccc21)Nc1cccc2c1C(=O)c1ccccc1C2=O | 12.6 µM (active) | –
COc1ccc(-c2noc(CSc3nnc(-c4ccccc4)n3-c3ccc(F)cc3)n2)c(OC)c1 | inactive | –
CS(=O)(=O)c1ccc(-c2nnn(CC(=O)Nc3ccc4c(c3)OCCO4)n2)cc1 | – | -35.3% [at 102 µM] (inactive)
COc1ccc(OCCCC(=O)Nc2cccc(S(=O)(=O)N3CCCCCC3)c2)cc1 | – | -48.2% [at 12.7 µM] (inactive)
CCOC(=O)c1sc(NC(=O)COc2ncnc3ccccc23)c(C(=O)OCC)c1C | inactive | –
CN(C)CCCN(C(=O)COc1ccccc1)c1nc2c(Cl)cccc2s1 | 31.6 µM (active) | –
COc1ccc(CNC(=O)CC2Oc3ccc(C)cc3NC2=O)cc1 (stereo unspecified) | inactive | –
C=CCn1c(=S)sc2c(=O)[nH]c(C)nc21 | inactive | –
CCOC(=O)c1ccccc1NC(=O)c1sc2nc(-c3ccc(F)cc3)cn2c1C | inactive | –
Cc1cc(NC(=O)c2ccccc2C)no1 | inactive | –
COC(=O)C1=C(c2ccccc2)c2ccccc2S(=O)(=O)N1CC(=O)Nc1ccccc1C(F)(F)F | inactive | –

Compound | Potency | activity, negative = inhibition
CCCc1[nH]nc2c1C(c1ccc(Br)s1)C(C#N)=C(N)O2 (stereo unspecified) | 50.1 µM (active) | –
CCc1ccc2oc(-c3ccc(C)c(NC(=O)/C=C/c4ccco4)c3)nc2c1 | inactive | –
COc1cc(C)ccc1OCCSc1nc2ccc(NC(=O)c3ccc(C)cc3)cc2s1 | inactive | –
COc1ccc(/C=C2/C(=O)N(c3ccccc3)N=C2C)c(OC)c1 | 20 µM (active) | –
O=C(NCc1cccnc1)c1cc(S(=O)(=O)N2CCOCC2)c(Cl)cc1Cl | – | -2.17% [at 2.33 µM] (inactive)
CCOc1ccc(NS(=O)(=O)c2ccc(C(=O)NC3CCN(Cc4ccccc4)CC3)cc2)cc1 | – | 17.4% [at 2.33 µM] (inactive)
N#Cc1ccccc1-n1c(N)c(C(=O)N2CCCC2)sc1=S | – | 19.8% [at 0.501 µM] (inactive)
Cc1cc(N2C(=O)C(O)=C(C(=O)c3ccc(C)o3)C2c2ccc(OCc3ccccc3)cc2)no1 (stereo unspecified) | 31.6 µM (active) | –
Cc1ccc(SCC(=O)Nc2ccc3oc(-c4ccccc4C)nc3c2)cc1 | inactive | –
Cc1cc(C)cc(NC(=O)Cc2csc(C)n2)c1 | inactive | –
Cc1cc(NS(=O)(=O)c2ccc(NC(=O)c3ccccc3C)cc2)nc(C)n1 | inactive | –
COc1ccc(CCNS(=O)(=O)c2cc(-c3cc(C)no3)ccc2C)cc1OC | inactive | –
COc1cc2c(cc1OC)C(C(=O)Nc1cc(C)c(OC)c(C)c1)CC(=O)N2 (stereo unspecified) | inactive | –
COCCCC1CCN(C(=O)C2CCC(=O)N(C3CCCCCC3)C2)CC1 (stereo unspecified) | inactive | –
c1ccc(-c2cc(-c3ccccc3)[nH]n2)cc1 | inactive | –
COc1ccc(C2=NN(C(=O)c3ccccc3C(=O)O)C(c3ccccc3O)C2)cc1 (stereo unspecified) | inactive | –
Cc1ccc(-c2nc(CS(=O)CC(=O)NC3CCCC3)c(C)o2)cc1 (stereo unspecified) | 70.8 µM (active) | –
COc1cccc(-n2c(=S)[nH]c3c(oc4ccccc43)c2=O)c1 | 44.7 µM (active) | –
CCOC(=O)Cn1c(SC)nc2sc3c(c2c1=O)CC(C)(C)OC3 | inactive | –
O=C(NCc1ccccc1Cl)C(=O)NCC1CCCN1S(=O)(=O)c1cccs1 (stereo unspecified) | inactive | –
O=c1cc(CCl)nc2scc(-c3ccccc3)n12 | 50.1 µM (active) | –
CC1CN(C(=O)N2CCC(C(=O)NCc3cccs3)CC2)c2ccccc2O1 (stereo unspecified) | inactive | –
CCOC(=O)N/N=C/c1cn(Cc2ccccc2Cl)c2ccccc12 | inactive | –

From PubChem BioAssay AID504332 (National Center for Advancing Translational Sciences (NCATS), 2011)
